Bioassay records from PubChem.
TEAD-YAP block: TEAD-YAP interaction inhibition | HEK-TIYL cells, TEAD-Gal4/YAP UAS-luciferase luminescence | inhibition, % at 9.12 µM | 640,000 compounds, 1.4% hits; in the data active = inhibition above about 32%;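 note: 0% = median of test compound wells and 100% = reference inhibitor wells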
FBW7 act: activators of human E3 ligase FBW7. 650,000 compounds, 0.13% hits. normalized activity (activation), % at 26.1 µM. Q969H0. AlphaScreen FBW7–phospho-cyclin E peptide binding, activator screen; in the data active = normalized activity above about 1.9%;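 note: purified mutant Fbw7 with reduced substrate affinity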
MITF primary: human MITF inhibition, primary screen. O75030. AlphaScreen MITF homodimerization, bead proximity signal. inhibition, % at 2.6 µM. 650,000 compounds, 0.91% hits; in the data active = inhibition above about 50%;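 note: 0% = vehicle wells with protein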
GPR151 activ: human GPR151 activation | PathHunter beta-arrestin GPR151 cells, luminescence | 650,000 compounds, 1% hits | activation, % at 11.2 µM | Q8TDV0; in the data active = activation above about 4.9%;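 note: 0% = median of compound wells and 100% = cells with positive control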
Target sequence (Q8TDV0 whole entry, looked up): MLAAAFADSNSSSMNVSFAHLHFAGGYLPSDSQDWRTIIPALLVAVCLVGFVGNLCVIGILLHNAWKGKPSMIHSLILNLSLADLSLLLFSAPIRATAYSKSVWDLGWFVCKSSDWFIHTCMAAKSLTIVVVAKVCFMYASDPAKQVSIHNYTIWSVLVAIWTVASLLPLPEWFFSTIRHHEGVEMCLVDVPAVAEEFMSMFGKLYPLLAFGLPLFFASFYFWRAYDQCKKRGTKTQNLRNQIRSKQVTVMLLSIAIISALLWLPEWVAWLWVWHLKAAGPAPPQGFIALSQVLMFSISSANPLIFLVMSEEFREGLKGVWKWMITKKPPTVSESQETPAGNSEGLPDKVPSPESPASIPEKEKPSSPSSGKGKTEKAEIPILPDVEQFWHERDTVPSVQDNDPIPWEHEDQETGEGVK
The depositor's hits bear a star; nt = no result given. Rows were chosen to be rich in hits. Some 3.4% of all compounds tested hit in one or more screens of this group.

SMILES | TEAD-YAP block | FBW7 act | MITF primary | GPR151 activ
COc1ccc(-n2cc(-c3cc4ccccc4oc3=O)[nH]c2=S)cc1 | 17.4 | -0.1 | 4.8 | -0.2
COc1ccc(C(Nc2cccc(C)n2)c2ccc3ccc(C)nc3c2O)cc1C (configuration not stated) | 41.9* | 0.2 | 3.6 | -1.8
Cc1cccc(Cc2cnc(NC(=O)CSc3ncccn3)s2)c1 | -10.1 | 0.1 | 3.1 | -1.0
CN(C)c1ccc(Nc2c([N+](=O)[O-])c(=O)oc3ccccc23)cc1 | 53.4* | -0.1 | 4.4 | 1.1
COc1cc(/C=C(/C#N)C(=O)Nc2ccc(O)cc2)ccc1O | 47.2* | 0.0 | 16.5 | 1.1
COc1ccc(NCC(O)Cn2c3ccccc3c3ccccc32)cc1 (configuration not stated) | 51.4* | -0.1 | 12.9 | -0.6
C=C1c2cccc(O)c2C(O)=C2C(=O)C3(O)C(O)=C(C(N)=O)C(=O)C(N(C)C)C3C(O)C12 (configuration not stated) | 16.5 | -0.4 | 111.4* | -2.1
Cc1cccc(-n2cc(-c3cc4ccccc4oc3=O)[nH]c2=S)c1 | 80.7* | 0.1 | 6.3 | -1.2
CC(C)C[C@H]1NC(=O)[C@@H]2C[C@H](NCc3ccc(F)cc3F)CN2C1=O | -5.6 | 0.1 | -10.8 | 0.6
COc1cc(C2NC(=O)NC(C)=C2C(=O)OC(C)C)cc(Cl)c1O (configuration not stated) | -2.7 | 0.1 | 3.5 | -1.8
CCOc1ccc(Nc2nc(Nc3ccc(NC(C)=O)cc3)nc(C)c2[N+](=O)[O-])cc1 | 43.7* | -0.1 | -2.5 | -0.7
OC(CNCC1CCCO1)COc1ccc(OCC(O)NCC2CCCO2)cc1 (configuration not stated) | 5.5 | 2.3* | 12.1 | -0.7
Cc1cc(S(=O)(=O)N(C)C2CCCCC2)ccc1-n1cnnn1 | 51.8* | 0.0 | 4.0 | -0.8
O=C(NCc1n[nH]c(=S)n1Cc1ccccc1)c1ccc(S(=O)(=O)N2CCCC2)cc1 | -7.1 | -0.3 | 6.5 | 0.7
CCCCNC(=O)c1ccc(Cl)c([N+](=O)[O-])c1 | 0.3 | 0.0 | 10.5 | -1.1
CC1(C)CC(=O)C2=C(C1)Nc1ccccc1NC2c1cccc(F)c1 (configuration not stated) | 11.4 | 0.2 | 4.1 | -1.1
CCCOC(=O)c1c(NC(=O)C2CCCO2)sc2c1CCC(C)C2 (configuration not stated) | -9.9 | -0.2 | 0.2 | 1.6
O=C(c1cccnc1)N1CCCN(S(=O)(=O)c2cccc3cnccc23)CC1 | -8.6 | 0.2 | 2.9 | -0.8
Cc1ccccc1CSCC1Nc2ccc(C(=O)N3CCN(c4cccc(C(F)(F)F)c4)CC3)cc2NC1=O (configuration not stated) | 4.7 | -0.1 | -9.1 | -0.3
Oc1c(CN2CCOCC2)cc(Cl)c2cccnc12 | 50.3* | -0.1 | 64.1* | -0.9
CC(C)(C)c1ccc(C(=O)Nc2ccc3c(c2)CN(C(=O)c2ccco2)CC3)cc1 | 85.7* | 0.2 | 6.6 | 2.5
CC(C)N1CCC(=NNc2ccc(S(=O)(=O)N3CCOCC3)cc2[N+](=O)[O-])CC1 | 8.8 | -0.2 | 10.1 | 2.9
Cc1ccc(-c2cc(C(=O)N3CCOCC3)c3ccccc3n2)cc1 | -10.0 | 0.0 | -5.6 | -1.1
O=C(/C=C/Nc1ccccc1Br)c1ccccc1 | 82.7* | -0.3 | 9.3 | -5.8
CN(C)c1ccc(CC(=O)c2nc3ccccc3s2)cc1 | 34.1* | 0.2 | 9.7 | -1.6
SMILES | TEAD-YAP block | FBW7 act | MITF primary | GPR151 activ
O=C(NNC(=O)c1nn(-c2ccc(Cl)cc2)cc1O)c1ccc2ccccc2n1 | 65.2* | -1.0 | 69.4* | -2.1
CCCOc1ccc(C2NC(=O)NC(C)=C2C(=O)OC(C(F)(F)F)C(F)(F)F)cc1 (configuration not stated) | 7.5 | 2.1* | 16.5 | 1.2
Cn1c(=O)c(=O)n(C)c2cc(S(=O)(=O)N3CCc4ccccc43)ccc21 | -2.8 | -0.2 | 14.2 | 0.1
CCn1nc(CN)c2ccccc2c1=O | 43.0* | 0.2 | 0.4 | 0.6
Nc1ccc2nc(-c3ccccc3)sc2c1 | 84.6* | 2.7* | 9.8 | -7.9
O=C(c1ccccc1)N1CCN(c2nc(-c3ccccc3)c3ccccc3n2)CC1 | -1.8 | 2.2* | 9.3 | -0.4
CCOc1ccc(N/C=C/C(=O)c2cccs2)cc1 | 36.9* | 1.0 | 16.6 | 0.1
CCC(=O)Nc1ccc(S(=O)(=O)Nc2nnc(CC)s2)cc1 | 7.8 | 0.2 | 8.3 | 0.3
O=C(NCCc1ccccc1)c1ccc(Br)cc1 | 14.4 | -0.1 | -23.0 | -3.5
O=S(=O)(NNC(=S)NCC1CCCO1)c1cc(Cl)ccc1Cl (configuration not stated) | 3.4 | 0.0 | 6.2 | -1.0
COc1cc(NC(=O)c2csc(N3CCN(Cc4ccc5c(c4)OCO5)CC3)n2)cc(OC)c1OC | 41.4* | 0.0 | 2.7 | 2.8
CCOCCCNC(=O)CCCOc1ccc(Cl)cc1Cl | 0.2 | 0.1 | -4.9 | 0.4
